Source: PubChem BioAssay (National Center for Advancing Translational Sciences (NCATS))
GLP1R inv ag: acts as inverse agonist at human GLP-1 receptor. P43220. HEK293 GLP-1R CRE-luciferase, luminescence, 24 h; GLP-1R form is constitutively active. Potency, µM (titrated, usually from 38.3 µM), inactives show at the top dose activity change, negative = inhibition, hits mostly inhibitors. 410,000 tested, 1.6% active; also: potency is read from the fitted curve at half-maximal effect; % is scaled to controls: 0 for no effect and ±100 for the full control effect; nearly all actives have a fitted effect of over 55% in size
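Readout was luciferase luminescence, measured 12 min after detection reagent at room temperature. Beforehand, GLP-1R reporter HEK293 cells had sat 12 h, then received compounds for 24 hr at 37 deg C.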
HEK293 tox: cytotoxicity in counter-screen for GLP-1R inverse agonists | HEK293 cAMP-luciferase reporter cells, luminescence, 24 h | Potency, µM (doses to about 38.3 µM), without a hit: at the top dose activity change, negative = inhibition, actives largely listed as inhibitors | 410,000 tested, 0.13% active | AID 624418;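 also: loss of luciferase light is scored as toxicity; potency is read from the fitted curve at half-maximal effect; % is scaled to controls: 0 for no effect and ±100 for the full control effect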
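Compound-treated cells are incubated 24 hr at 37 deg C under 5% CO2 after a 12 hour attachment period, then luciferase detection reagent is added and luminescence is measured following 12 min at room temperature; lowered signal indicates toxicity.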
DRD3 antagonist: blocks the human D3 dopamine receptor | max response, negative = inhibition, % | P35462 | D3R cells, DiscoveRx beta-arrestin luminescence, antagonist mode; active compounds read low | 360,000 tested, 2.5% active | AID 652054; in the data active = max response below about -50%; inconclusive = no clear call, values can overlap the other calls; also: % is scaled to controls: 0 for no effect and ±100 for the full control effect
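Cells expressing the human receptor were seeded at 1500 cells/well, incubated overnight at 37 degrees C in 5% CO2, then exposed to library compounds with dopamine controls for 90 minutes at 37 degrees C before luminescent detection.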
DRD3 agonist: agonists of human D3 dopamine receptor. P35462. D3R DiscoveRx beta-arrestin cells, luminescence, 90 min. max activation, %. 410,000 tested, 0.58% active; in the data active = max activation above about 30%; also: 0% is about no effect
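Agonist-mode cell screen: cells plated at 1500/well and incubated overnight at 37 °C, then exposed to library compounds for 90 min at 37 °C. Detection reagent was added for 30–60 min at room temperature, and luminescence was read.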
ClpP mod: qHTS Assay for Activators of ClpP; ATP-dependent Clp protease proteolytic subunit (Bacillus subtilis (strain 168)), P80244; purified B. subtilis ClpP, FRET peptide cleavage, 20 min; Potency, µM (series often up to 57.5 µM), for inactives: at the top dose activity change, negative = active; 340,000 tested, 1.9% active; AID 651965, 2013; active = well fitted falling curve with a large enough effect; inconclusive = small, poorly fitted or top-dose-only effect; inactive = no such curve, though single readings can be large or run the other way; also: potency is read from the fitted curve at half-maximal effect; the source files actives as falling curves though it sought activators and does not explain the sign; nearly all actives have a fitted effect of over 65% in size
Target sequence (P80244 whole entry, looked up): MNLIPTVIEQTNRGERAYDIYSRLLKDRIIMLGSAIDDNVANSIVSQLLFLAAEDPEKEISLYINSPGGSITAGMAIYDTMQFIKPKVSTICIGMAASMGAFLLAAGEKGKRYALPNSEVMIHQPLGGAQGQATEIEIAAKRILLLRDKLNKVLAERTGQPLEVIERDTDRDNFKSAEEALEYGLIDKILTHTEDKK
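Purified B. subtilis ClpP, 10 microg/mL final in Tris/HCl pH8 with KCl, BSA, glycerol and Tween-20, cleaved an Abz/nitrotyrosine-quenched decapeptide. Fluorescence (ex 320, em 430) was read at 0 and 20 min at room temperature. Delta was normalized to 5.8 microM ADEP and DMSO/no-enzyme controls.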
GLP-1R agonist: agonists of human GLP-1 receptor | P43220 | HEK293 GLP-1R CRE-luciferase, luminescence, 4-6 h; cells express a hypersensitive GLP-1R form | Potency, µM (highest dose often 45.6 µM), inactives show at the highest dose activation, hits mostly activators | 380,000 tested, 0.007% active | AID 624172; also: potency is read from the fitted curve at half-maximal effect; % of control where 0% means no effect
* marks the source's active call; other numbers are inactive results; ? = inconclusive; . = no result given. In the library only some 5.7% were active in any assay of this set; here they are far more common. Unless noted, calls follow the shape of the dose curve; as a rule, active = well fitted curve in the direction sought with a large enough effect; inconclusive = small, poorly fitted or top-dose-only effect, or another doubt; inactive = no such curve, though single readings can be large; an effect the other way counts as inactive or inconclusive.

SMILES	GLP1R inv ag	HEK293 tox	DRD3 antagonist	DRD3 agonist	ClpP mod	GLP-1R agonist
c1ccc(CN2CCN(c3nc(N4CCOCC4)c4ccccc4n3)CC2)cc1	?	1%	?	-14	-26%	15%
Cc1ccc2c(=O)[nH]c(Cc3ccccc3C(=O)O)nc2c1	21%	-14%	110	40*	-13%	-1%
Cc1ccc(NC(=O)c2cnn3c2NC(=C2CC2)C=C3C(F)F)cc1C	.	.	.	.	-4%	.
CC(C)CC(=O)NC(c1ccccc1)c1c(O)ccc2ccccc12 (stereo not drawn)	?	1%	10	7	-18%	-11%
CCOC(=O)c1sc2c(c1C)C(c1cccs1)C1=C(CCCC1=O)N2 (stereo not drawn)	?	383%	84	13	4.5µM*	4%
Cn1c(C(=O)NCCCN2CCN(c3ccccc3F)CC2)cc2c(=O)n(C)c3ccccc3c21	3%	1%	-73*	-1	5%	-4%
Cc1cc(C)c(S(=O)(=O)N2CCN(C(=O)C3COc4ccccc4O3)CC2)c(C)c1 (stereo not drawn)	10µM*	-2%	19	20	-1%	8%
CCOc1cccc(C2C=C(c3ccc4c(c3)OCO4)NC(c3ccccc3F)N2)c1O (stereo not drawn)	.	.	.	.	-2%	.
COc1ccc(NC(=O)c2ccc3c(c2)c(C)c(C)n3Cc2ccc(F)cc2)cc1	?	?	.	-8	?	.
CCc1cc(C(=O)c2ccc(Br)cc2)c(NC(=O)CN(CC)CC)s1	?	4%	-62*	2	1%	7%
Oc1[nH]c2ccccc2c1N=Nc1ccccn1	2%	0%	1	5	1%	1%
O=C(NCCCN1CCOCC1)c1cc2ccccc2oc1=O	0%	6%	24	3	28µM*	-7%
CCCCOCCCNC(=O)C[C@@H]1C[C@@]2(C(=O)OC)CCCCC=C2N(CCc2ccc(OC)c(OC)c2)C1=O	-21%	-7%	-6	5	-1%	.
O=C(Nc1c2c(nn1-c1ccc(Cl)cc1)CS(=O)(=O)C2)c1cccc(F)c1	-6%	-11%	.	-6	-2%	3%
Brc1cccc(OCCCNC2CCCC2)c1	?	-10%	-91*	-15	2%	0%
CC(=O)Nc1ccc2nc(-c3ccncc3)[nH]c2c1	16%	2%	-7	-7	25µM*	-4%
COc1ccc(Cl)cc1C(=O)OCC(=O)NC1CCCC(C)C1C (stereo not drawn)	?	-6%	0	2	-20%	26%
COc1ccc(NC(=O)/C(Cl)=C(/Cl)S(=O)Cc2ccc(Cl)cc2)cn1 (stereo not drawn)	?	?	-116*	-33	.	0%
CCOC(=O)c1cccc(N2C(=O)C3C4C=CC(CC4)C3C2=O)c1 (stereo not drawn)	3.2µM*	-6%	-24	28	.	4%
CCOC(=O)c1cccc(Nc2ncnc3ccc(C)cc23)c1	11µM*	-16%	0	3	?	4%
CN(Cc1ccccc1)C(=O)c1ccc2c(c1)N(Cc1ccccc1Cl)C(=O)c1ccccc1S2	?	-19%	.	-12	1%	.
COc1cccc(NC(=O)C2(C)CCN2C(=O)CC2CC2)c1 (stereo not drawn)	2%	-1%	-11	-4	0%	1%
O=C(Cc1ccccc1)Nc1cccc(-c2nc3cccnc3s2)c1	15%	2%	.	78*	35µM*	.
